Screen size: about 2,300 compounds; about 550 (24%) were called active. No rule for the calls is given here. Only a sample is shown. Results with a measured potency or affinity are listed apart.

This assay is described as follows: Vero E6 cell cytotoxicity, dose response, cytotoxicity control for non-replicating M. tuberculosis project, secondary assay (AID 492998). The following applies: series mostly up to 20 µM.
Consider `CCN1CCC(=NNC(=O)c2ccco2)CC1`, for which the result was inactive. As for `O=C1NC2(CCC3(CC2)OCCO3)NN1c1ccc(Cl)cc1`, the entry is “inactive”.

As to `CC(NC(=O)c1cccc(F)c1)C1CC2CCC1C2` (centres undefined), the result was inactive. Next, `Cc1ccc(C(C)C)c(OCC(=O)OCc2c(C)noc2C)c1`: “inactive”. Next, `CC1CCN(C(=O)c2ccc(-c3ccccc3Cl)o2)CC1`: “inactive”; `CCn1c(-c2ccco2)nc2ccccc21`: “inactive”; `Cc1ccc(CC(=O)Nc2ccc(Cl)cn2)cc1`: “inactive”. Next, `CCCn1c(CNc2ccccc2O)nc2ccccc21`: “inactive”; `Cc1ccc(C(=O)n2c(N)nc3ccccc32)cc1`: “inactive”; `O=C(Nc1nc2ccccc2n1CCN1CCCC1)c1ccc(Cl)cc1`: “inactive”. For `COc1cccc(-c2cc3nc4c(c(NCC(C)(C)CN(C)C)n3n2)CCCC4)c1`, the result was inactive. As for `CCOC(=O)CC(NS(=O)(=O)Cc1ccccc1)c1ccc(C)cc1` (centres undefined), the entry is “inactive”; as for `CCOC(=O)COn1c2c(c3c4no[n+]([O-])c4ccc31)CCCC2`, “inactive”. Next, `COC(=O)c1ccccc1NC(=O)C1CC(c2ccc(F)cc2)=NO1` (centres undefined): “inactive”; `COc1cc(/C=C2/C(=O)NN(c3cccc(C)c3)C2=O)ccc1OC(=O)c1ccco1`: “inactive”; `O=C(Oc1cccc2cccnc12)c1cccc(-n2cnnn2)c1`: “inactive”. Next, `Cc1nc2ccc(NC(=O)c3ccc([N+](=O)[O-])cc3[N+](=O)[O-])cc2s1`: “inactive”. Regarding `CCN(CC)CCNC(=O)c1[nH]c2ccc(OCc3ccccc3)cc2c1C`, the molecule was classed as inactive.

As to `CSc1ccccc1NC(=O)c1cc(C(C)C)on1`, the call was inactive. As to `O=C(COc1ccc(-c2ccccc2)cc1)Nc1cccnc1`, the outcome was inactive. As for `CCOC(=O)c1cc2cc3ccccc3cc2oc1=O`, the entry is “inactive”. For the molecule `O=C(OCC(=O)N1CCCCC1)c1cc2ccccc2cc1O`, the outcome was inactive. As for `CCOC(=O)COc1ccc(C(=O)c2ccccc2)c(O)c1`, the entry is “inactive”; as for `Cc1ccn2nc(S(=O)(=O)Nc3c(F)cccc3F)nc2n1`, “inactive”.

In the case of `CN(C)CC/C=C1\c2cc(Cl)ccc2Sc2cc(F)c(F)cc21`, the molecule was called inactive. As for `Cn1c(NC(=O)c2ccccc2)nc2ccccc21`, the entry is “inactive”. Take `CCn1cc(/C=N\NC(=O)c2ccc(F)cc2)cn1`: the molecule was called inactive. As for `Nc1nc2ccccc2n1C(=O)c1ccc(F)cc1`, the entry is “inactive”. For the molecule `COc1ccc(C(=O)Nc2ccccc2C(=O)N/N=C/c2ccco2)cc1`, the outcome was inactive. As to `Cc1nc2ccc(NC(=O)COc3cccc(F)c3)cc2s1`, the molecule was classed as inactive.

Take `O=C(COC(=O)c1cccc([N+](=O)[O-])c1)NCc1cccs1`: the outcome was inactive. Next, `COc1ccc(CN2CCC(C(=O)Nc3ccc(Oc4cccnc4)cc3)CC2)c(C)c1C`: “inactive”; `CSCCOC(=O)COc1ccc(/C=N/NC(=O)c2c(Cl)cnn2C)cc1`: “inactive”. Next, `O=C(COc1ccc(Br)cc1)N/N=C1/SCC(=O)N1Cc1ccco1`: “inactive”. Next, `O=C(C/C=N\OCc1ccc([N+](=O)[O-])cc1)Nc1ccc(Br)cc1`: “inactive”; `COc1ccccc1CCNC(=O)c1ccc(C)o1`: “inactive”. `NC1=NC[C@H](Cc2ccc(O)cc2)N1CCc1cccc2ccccc12`: the molecule was called inactive.

On to `O=C(N/N=C/C=C/c1ccccc1)c1ccccn1`, for which the call was inactive. As for `Cc1ccc(NCCC(=O)c2cccs2)cc1`, the entry is “inactive”; as for `CCCCCCCC(=O)N/N=C(/C)c1c(O)cc(C)oc1=O`, “inactive”; as for `CCCCCCCC(=O)NNC(=O)c1ccc(F)cc1`, “inactive”. As for `CCc1ccc(/C=N/NC(=O)c2ccccn2)cc1`, the entry is “inactive”. As for `Cc1ccc(-c2noc(CCCC(=O)Nc3cccnc3)n2)cc1`, the entry is “inactive”; as for `CCCc1cc(C(=O)Nc2ccccc2SC)no1`, “inactive”; as for `COC(=O)CCCC(=O)N1CCCC(C(=O)c2ccc(-c3ccccc3)cc2)C1` (centres undefined), “inactive”. `CSc1nnc(Cc2ccc3c(c2)OCO3)o1`: the result was inactive. As for `COc1cccc(/C=N/N2C(=O)CSC2=S)c1O`, the entry is “inactive”; as for `O=C(OCn1nnc2ccccc2c1=O)c1cccs1`, “inactive”; as for `COc1ccc2cc(C(=O)C3CCCN(Cc4cccc(C)n4)C3)ccc2c1` (centres undefined), “inactive”.

Consider `S=c1c2c(nc3nc[nH]n13)CCC2`, for which the molecule was classed as inactive. As for `CC1(C)CC(=O)C2=C(C1)OC(N)=C(C#N)C2C#Cc1ccccc1` (centres undefined), the entry is “inactive”; as for `Cc1ccc(NC(=O)C(=O)NNC(=O)c2ccccc2C)cc1Cl`, “inactive”; as for `O=C(NC1CCOc2ccccc21)c1ccc(Cl)nc1` (centres undefined), “inactive”. Next, `CCOC(=O)COc1ccc(C(=O)Nc2cccc(Cl)c2C)cc1`: “inactive”. As for `CCOC(=O)C(=CNNc1cccc(Cl)c1)C(=O)OCC`, the entry is “inactive”; as for `Cc1cc(OCCOCCNCc2ccccc2)ccc1C(C)C`, “inactive”; as for `O=C(OCC#CCSc1nc2ccccc2o1)c1ccco1`, “inactive”. With `C/C(=N\O)c1cc(Cl)ccc1O`, the molecule was classed as inactive. Next, `O=C(Nc1ccccc1N1CCCC1)c1cccc(F)c1`: “inactive”; `O=C(CCNc1cccc(F)c1)c1cccc([N+](=O)[O-])c1`: “inactive”.

`COc1ccc(O)c(C(=O)CC(=O)c2ccc(F)cc2)c1`: the call was inactive. As for `CC12CC3CC(C)(C1)CC(C(=O)N1CCCC1)(C3)C2`, the entry is “inactive”.

On to `CSc1ccc(CNc2ncc(-c3cccc([N+](=O)[O-])c3)n2C)cc1`, for which the molecule was called inactive. As for `COc1cccc(NC(=O)COC(=O)Cc2ccc(Br)cc2)c1`, the entry is “inactive”; as for `CC(C)(C)NCC1(CO)SC(N)=NC1=O` (centres undefined), “inactive”. As for `Cc1cc(C)nc(SC2CC(=O)N(c3ccc(C)c(C)c3)C2=O)n1` (centres undefined), the entry is “inactive”; as for `O=C(OCn1nnc2ccccc2c1=O)C1CCCCC1`, “inactive”; as for `O=C(COc1ccccc1)NC1CCCCC1`, “inactive”. As for `Cc1ccc2nc(C)c3c(c2c1)COC3`, the entry is “inactive”; as for `Cc1cc2cc(CNC(=O)COc3ccccc3)ccc2n1C`, “inactive”.

As to `CC1CC(C)CN(CCOCCSc2ccc(Cl)cc2)C1` (centres undefined), the molecule was called inactive.

Consider `COc1ccc(Cl)cc1N=Cc1c(O)c2ccccc2oc1=O`, for which the call was inactive. As for `O=C(COC(=O)c1cc(Br)ccc1Cl)NC1CCCC1`, the entry is “inactive”; as for `COC(=O)COc1ccc(S(=O)(=O)N2CCN(c3ccccc3F)CC2)cc1`, “inactive”; as for `O=C1/C(=C\c2ccco2)SC(=S)N1c1ccc(O)cc1`, “inactive”.

As to `Cc1ccccc1OCCC(=O)OCC(=O)NNC(=O)c1cccs1`, the outcome was inactive.

Regarding `CCSc1ncc(/C=N/Nc2ccc(Cl)cc2)n1C`, the molecule was classed as inactive. As for `O=C(COC(=O)CCc1c[nH]c2ccccc12)Nc1ccc([N+](=O)[O-])cc1`, the entry is “inactive”; as for `CCCCOC(=O)C1CCCC(C(=O)OCCCC)N1` (centres undefined), “inactive”.

For the origin of these results see PubChem BioAssay AID492998 (Southern Research Specialized Biocontainment Screening …, 2010).
